# Screening results deposited in PubChem by National Center for Advancing Translational Sciences (NCATS).
# In the library only some 10% were active in any assay of this set; here they are far more common.
# G9a block = G9a (human) methyltransferase inhibition; G9a H3K9 monomethylation, AlphaScreen, 2 h; Potency, µM (doses to about 102 µM), for inactives: top-dose activity, negative = inhibition, actives largely listed as inhibitors; 350,000 compounds, 8.8% hits; AID 504332; note: potency is the fitted concentration of half-maximal effect; % is set by controls: 0 for no effect and ±100 for the full control effect; nearly all actives have a fitted effect of over 75% in size
#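 AlphaScreen read-out: biotin-H3K9 peptide (500 nM) methylation by 20 nM enzyme with 20 uM SAM, 2 h at room temperature after 15 min compound preincubation; anti-monomethyl H3K9 antibody plus donor/acceptor beads, 10 min dark.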
# HP1b chromo inh = HP1-beta chromodomain-methylated histone interaction inhibition; AlphaScreen HP1-beta / biotin-H3K9me3 peptide binding; P83916; Potency, µM (titrated, usually from 114 µM), for inactives: at the highest dose activity change, negative = inhibition, actives largely listed as inhibitors; AID 540317; 390,000 compounds, 0.56% hits; note: potency is the fitted concentration of half-maximal effect; nearly all actives have a fitted effect of over 70% in size
#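 HP1-beta protein (50 nM final) preincubated 30 min at room temperature with biotinylated H3(1-18)K9me3 peptide (50 nM) in PBS pH 7.4, 0.01% Tween-20, then compound added for 30 min. AlphaScreen streptavidin donor/nickel chelate acceptor beads (10 ug/mL final), 30 min dark, luminescence read.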
# CtBP-E1A inh = CtBP/E1A binding inhibition; AlphaScreen GST-E1A/His-CtBP binding, 1536-well; hits give low values; activity change, % (concentration not given with the values); 340,000 compounds, 0.49% hits; in the data active = activity change below about -65%; inconclusive = mostly about -30% to -63%; note: % is set by controls: 0 for no effect and ±100 for the full control effect
#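 GST-E1A and His-tagged CtBP (125 nM each as 5X stock) were preincubated with pin-transferred compound for 2 h at 37 °C in the dark, then glutathione donor and nickel acceptor beads were added for 1 h before AlphaScreen reading.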
# Six1-Eya2 blk = inhibitors of human Six1/Eya2 interaction; Q15475+O00167; AlphaScreen GST-Six1/His-Eya2 binding, biochemical; hits give low values; activity change, % (no concentration beside the values); 360,000 compounds, 0.56% hits; AID 651725; in the data active = activity change below about -65%; inconclusive = mostly about -30% to -63%; note: % is set by controls: 0 for no effect and ±100 for the full control effect
#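 AlphaScreen with GST-Six1 and His-Eya2 (5X mix: 250 nM and 500 nM), glutathione donor and nickel acceptor beads; buffer 50 mM Tris pH 8.0, 300 mM NaCl, 1 mM TCEP; 1 h at 37 C in the dark.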
# JMJD2A Tudor = inhibitors of human JMJD2A Tudor domain; O75164; AlphaScreen JMJD2A-Tudor / H3K4me3 peptide binding; Potency, µM (series often up to 114 µM), inactives show at the highest dose activity change, negative = inhibition, hits mostly inhibitors; 390,000 compounds, 4.4% hits; AID 504339; note: potency is the fitted concentration of half-maximal effect; % is set by controls: 0 for no effect and ±100 for the full control effect; nearly all actives have a fitted effect of over 50% in size
# Target sequence (O75164 whole entry, looked up, the tested form may be a part): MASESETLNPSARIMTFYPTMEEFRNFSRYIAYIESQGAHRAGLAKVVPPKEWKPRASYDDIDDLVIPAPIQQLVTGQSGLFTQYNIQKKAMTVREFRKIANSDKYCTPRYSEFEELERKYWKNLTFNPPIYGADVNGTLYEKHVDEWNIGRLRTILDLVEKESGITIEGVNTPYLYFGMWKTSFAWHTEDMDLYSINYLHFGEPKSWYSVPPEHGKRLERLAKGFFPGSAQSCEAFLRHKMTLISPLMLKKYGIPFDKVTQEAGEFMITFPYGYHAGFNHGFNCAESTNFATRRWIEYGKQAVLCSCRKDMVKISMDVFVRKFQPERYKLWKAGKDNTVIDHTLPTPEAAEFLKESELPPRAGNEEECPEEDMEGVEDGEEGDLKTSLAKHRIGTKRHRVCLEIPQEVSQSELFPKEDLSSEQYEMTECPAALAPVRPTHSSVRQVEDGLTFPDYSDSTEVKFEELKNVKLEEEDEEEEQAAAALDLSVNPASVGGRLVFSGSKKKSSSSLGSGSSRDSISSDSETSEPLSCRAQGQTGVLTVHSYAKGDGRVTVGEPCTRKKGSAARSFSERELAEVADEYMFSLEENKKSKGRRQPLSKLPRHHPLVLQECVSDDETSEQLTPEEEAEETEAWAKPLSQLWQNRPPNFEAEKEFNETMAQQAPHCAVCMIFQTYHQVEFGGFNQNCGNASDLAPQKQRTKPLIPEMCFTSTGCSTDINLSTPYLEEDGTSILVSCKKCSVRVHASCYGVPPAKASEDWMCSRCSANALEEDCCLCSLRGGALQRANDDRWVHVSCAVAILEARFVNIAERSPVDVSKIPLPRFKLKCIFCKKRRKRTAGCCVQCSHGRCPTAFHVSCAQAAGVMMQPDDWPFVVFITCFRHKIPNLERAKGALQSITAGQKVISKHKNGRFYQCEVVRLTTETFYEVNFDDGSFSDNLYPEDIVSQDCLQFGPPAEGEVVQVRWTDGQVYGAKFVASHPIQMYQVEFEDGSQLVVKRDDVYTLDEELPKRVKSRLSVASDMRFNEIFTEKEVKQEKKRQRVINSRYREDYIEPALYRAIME
# BAZ2B block = inhibitors of human BAZ2B bromodomain; Q9UIF8; AlphaScreen BAZ2B-H3K14Ac peptide displacement; Potency, µM (doses to about 114 µM), for the others: at the top dose activity change, negative = inhibition, usual class: inhibitors; 360,000 compounds, 4.4% hits; note: potency is the fitted concentration of half-maximal effect; % is set by controls: 0 for no effect and ±100 for the full control effect; nearly all actives have a fitted effect of over 60% in size
#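 Inhibition is scored as reduced AlphaScreen emission. The BAZ2B/b-H3(5-23)K14Ac complex (50 nM each) in PBS pH 7.4, 0.01% Tween-20 meets compound (up to 110 uM) for 30 min at RT before bead addition.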
# The depositor's hits bear a star; ? = inconclusive; nt = no result given; ! = a repeat was not active; [ ] = dose if it differs, or a comment. Unless noted, calls come from the whole dose curve; as a rule, active = well fitted inhibition curve with a large enough effect; inconclusive = small, poorly fitted or top-dose-only effect; inactive = no such curve, though single readings can be large or run the other way.
SMILES,G9a block,HP1b chromo inh,CtBP-E1A inh,Six1-Eya2 blk,JMJD2A Tudor,BAZ2B block
Cc1ccc(Cl)cc1NC(=O)N(Cc1ccc2c(c1)OCO2)C1CCN(Cc2ccccc2)CC1,?,7%,nt,nt,?,?
Cc1ccc(CC2C(=O)N(C)C(=O)N(C)C2=O)s1,7.9µM*,8%,3,3,-27%,-3%
Cn1c(=O)oc2cc(NC(=O)CCl)ccc21,-6%[12.7 µM],54%,-4,5,-15%,2%
CC(=O)Oc1ccc(Cl)c2cccnc12,-8%[2.33 µM],nt,nt,nt,nt,nt
C[n+]1c2cc(N)ccc2cc2ccc(N)cc21,?,29%,?,?,?,nt
Nc1nc(O)c(-c2ccccc2)o1,-5%[12.7 µM],nt,nt,nt,nt,nt
NC(=O)c1ccc(N=Cc2c(O)n(Cc3ccco3)c(=O)[nH]c2=O)cc1,40µM*,119%,-1,?,?,?
Nc1ccc2c(c1)Cc1cc([N+](=O)[O-])ccc1-2,50µM*,9%,14,11,-10%,-23%
C#C[C@]1(O)CC[C@H]2[C@@H]3CCC4=CC(=O)CCC4(C)[C@H]3CCC21C (some centres undefined),-30%[59 µM],nt,nt,nt,nt,nt
COc1cc(C)c(C(=O)CC(=O)c2c(C)cc(OC)cc2C)c(C)c1,nt,45%,-3,18,41%,nt
OCCNCCc1c[nH]c2ccc(OCc3ccccc3)cc12,?,-9%,nt,-28,40µM*,?
CC(=O)OC1CCC23C(=O)OC45CCC(C6=CC(=O)OC6)C4(C)CCC2C5CCC3(O)C1 (centres undefined),-31%[2.33 µM],nt,nt,nt,nt,nt
Cc1cc(C=C2C(=O)N(C)C(=S)N(C)C2=O)c(C)n1-c1ccncc1,50µM*,?,11,-2,45µM*,-25%
CCOc1ccc(Cn2c(=O)oc3ccc(C)cc32)cc1OC,-4%,52%,-1,10,-9%,-5%
COc1ccc(CN2CCN(C(=O)Cc3ccccc3)CC2)c(OC)c1,20µM*,?,3,-1,2µM*,56µM*
CCCCC(=O)N/N=C/c1c(O)n(CCc2ccccc2)c(=O)[nH]c1=O,7%[12.7 µM],14%,?,?,79µM*,?
c1ccc(N2CCC3(CCNCC3)CC2)nc1,-4%[12.7 µM],nt,nt,nt,nt,nt
O=C1NC(=O)N(c2ccccc2)C(=O)/C1=C\c1ccc2c3c(cccc13)CC2,7.1µM*,nt,nt,nt,nt,?
COc1ccc(C)cc1NC(=O)c1cccn(Cc2cccc([N+](=O)[O-])c2)c1=O,-22%[59 µM],36%,nt,nt,-13%,-11%
Cc1ccc(S(=O)(=O)N[C@@H](CCCCN)C(=O)CCl)cc1,28µM*,59%,-1,5,?,nt
COc1cc(/C=C/[N+](=O)[O-])ccc1O,6.3µM*,?,1,9,?,45µM*
CC1Cc2cc3c(cc2C(c2ccc(N)cc2)=NN1)OCO3 (centres undefined),8.9µM*,nt,nt,nt,nt,nt
Cc1cccc(CN2CCc3nc(N4CCN(c5ccccn5)CC4)ncc3C2)c1,?,6%,nt,nt,79µM*,50µM*
CN(C)c1ccc(/C=C2/C(=O)NC(=O)N(CCc3ccc(F)cc3)C2=O)cc1,?,0%,nt,1,28µM*,?
O=c1[nH]c(=O)n(Cc2ccco2)c(O)c1C=NCc1cccs1,-37%[59 µM],-1%,-3,-3,-23%,?
CSc1ccc(C(=O)C2CCCN(Cc3cc4ccccc4[nH]3)C2)cc1 (centres undefined),16µM*,?,0,-16,11µM*,20µM*
CCCN(CCC)C1CCc2cccc(O)c2C1 (centres undefined),24µM*!,23%,5,5,-19%,nt
CN1CCc2cc3c(cc2[C@@H]1[C@@H]1OC(=O)c2c1ccc1c2OCO1)OCO3,23%[21.5 µM],nt,nt,nt,nt,nt
COc1ccc(CCNCc2cc(OC)cc(OC)c2)cc1,nt,nt,4,-14,nt,nt
